# From the supplement of paper PMC6555819
# Legend:
# Assay in all cases: PBM binding z-score (relative to random genomic background probes); higher = stronger binding; sequences stand for … in GC…GCGATTGACAGCGTAGAATGAAGG
# [1] = system: RARb homodimer (NR concentration 270 nM)
# How it was run: (§1)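 Binding buffer was PBS pH 7.4 with 2% milk, 0.02% Triton X-100, 1 mM DTT, 0.2 mg/mL BSA and 0.4 mg/ml salmon testes DNA. In it, ligand-free nuclear receptor dimers were incubated 1 h on custom Agilent 4×180K protein-binding microarrays carrying double-stranded probes. Antibodies against each partner (one per run) detected binding, and z-scores were calculated against random background probes after regression normalization of scanned fluorescence.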
# [2] = system: RARg:RXRa (NR concentration 270 nM, RXRa partner concentration 90 nM)
# How it was run: as §1
# [3] = system: RARg homodimer (NR concentration 270 nM)
# How it was run: as §1
# [4] = system: RXRa DBDmut IVT, anti-RXR (DBD mutation: RXRa K156A/R161A, NR concentration 90 nM)
# How it was run: as §1
# [5] = system: RXRa homodimer (NR concentration 180 nM)
# How it was run: as §1
# [6] = system: THRa:RXRa (NR concentration 90 nM, RXRa partner concentration 90 nM)
# How it was run: as §1
# [7] = system: THRa homodimer (NR concentration 90 nM)
# How it was run: as §1
# [8] = system: VDR homodimer (NR concentration 270 nM)
# How it was run: as §1
sequence,measurement,setting,value
CCTACTGGGCCACGAAATGTCATTGATTCAGTGA,PBM binding z-score,[1],0.607
same,PBM binding z-score,[2],0.2
same,PBM binding z-score,[3],0.479
same,PBM binding z-score,[4],-0.374
same,PBM binding z-score,[5],-0.0138
same,PBM binding z-score,[6],0.211
same,PBM binding z-score,[7],-0.319
same,PBM binding z-score,[8],-0.54
AGAATAAGGTTATACGTAGATCAGGGAAGAAAGT,PBM binding z-score,[1],0.925
same,PBM binding z-score,[2],1.78
same,PBM binding z-score,[3],1.25
same,PBM binding z-score,[4],1.2
same,PBM binding z-score,[5],1.89
same,PBM binding z-score,[6],2.41
same,PBM binding z-score,[7],0.789
same,PBM binding z-score,[8],0.657
CCTATTAGTTGACCATAAGGGCAACCGTAGCTCG,PBM binding z-score,[1],1.93
same,PBM binding z-score,[2],1.09
same,PBM binding z-score,[3],1.25
same,PBM binding z-score,[4],0.707
same,PBM binding z-score,[5],0.63
same,PBM binding z-score,[6],1.92
same,PBM binding z-score,[7],1.29
same,PBM binding z-score,[8],0.902
TCTCAGAGGACACGAAAGGTCAGAGCTCGACATC,PBM binding z-score,[1],4.95
same,PBM binding z-score,[2],5.29
same,PBM binding z-score,[3],6.24
same,PBM binding z-score,[4],1.46
same,PBM binding z-score,[5],4.47
same,PBM binding z-score,[6],3.77
same,PBM binding z-score,[7],0.917
same,PBM binding z-score,[8],0.991
CCTACCGGGCCACGAAAGGTCATTGATTCAGTGA,PBM binding z-score,[1],4.84
same,PBM binding z-score,[2],4.67
same,PBM binding z-score,[3],4.47
same,PBM binding z-score,[4],0.0824
same,PBM binding z-score,[5],4.98
same,PBM binding z-score,[6],4.19
same,PBM binding z-score,[7],1.46
same,PBM binding z-score,[8],2.22
CAGCCTAGGTCATGGCCAGTATAGGAGGAACGTT,PBM binding z-score,[1],3.01
same,PBM binding z-score,[2],4.38
same,PBM binding z-score,[3],4.94
same,PBM binding z-score,[4],1.17
same,PBM binding z-score,[5],3.32
same,PBM binding z-score,[6],2.93
same,PBM binding z-score,[7],0.965
same,PBM binding z-score,[8],0.197
AATATTAGTTGACTTAGGGCAACCGATACGACGC,PBM binding z-score,[1],0.918
same,PBM binding z-score,[2],0.615
same,PBM binding z-score,[3],0.87
same,PBM binding z-score,[4],0.532
same,PBM binding z-score,[5],0.76
same,PBM binding z-score,[6],1.44
same,PBM binding z-score,[7],0.572
same,PBM binding z-score,[8],0.87
CCTCGGAGGACAACAGGAGGTCAGACCTGCCAGA,PBM binding z-score,[1],3.55
same,PBM binding z-score,[2],3.39
same,PBM binding z-score,[3],3.43
same,PBM binding z-score,[4],0.289
same,PBM binding z-score,[5],1.93
same,PBM binding z-score,[6],2.83
same,PBM binding z-score,[7],1.02
same,PBM binding z-score,[8],1.25
CCTACTGGGCCATTTAGAGGTCATTGATCATATG,PBM binding z-score,[1],3.87
same,PBM binding z-score,[2],4.06
same,PBM binding z-score,[3],2.72
same,PBM binding z-score,[4],1.45
same,PBM binding z-score,[5],3.21
same,PBM binding z-score,[6],3.31
same,PBM binding z-score,[7],1.7
same,PBM binding z-score,[8],3.36
CGGACTAGGTCATTGACAGGACAGTGAATAGTAA,PBM binding z-score,[1],2.48
same,PBM binding z-score,[2],4.64
same,PBM binding z-score,[3],4.39
same,PBM binding z-score,[4],2.41
same,PBM binding z-score,[5],2.38
same,PBM binding z-score,[6],2.85
same,PBM binding z-score,[7],0.733
same,PBM binding z-score,[8],1.23
CCTACTGAGCCATCAGGTCATTGATATCAACGTT,PBM binding z-score,[1],2.7
same,PBM binding z-score,[2],1.5
same,PBM binding z-score,[3],1.69
same,PBM binding z-score,[4],1.17
same,PBM binding z-score,[5],1.42
same,PBM binding z-score,[6],3.37
same,PBM binding z-score,[7],3.52
same,PBM binding z-score,[8],2.2
TCTAGTTGGTCACGTAGGTCACACACGACGGGTA,PBM binding z-score,[1],3.66
same,PBM binding z-score,[2],3.36
same,PBM binding z-score,[3],3.67
same,PBM binding z-score,[4],1.06
same,PBM binding z-score,[5],2.91
same,PBM binding z-score,[6],2.39
same,PBM binding z-score,[7],1.04
same,PBM binding z-score,[8],1.22
CTACCAATGTGAACAAGGTCGTTGATTACTATTC,PBM binding z-score,[1],1.33
same,PBM binding z-score,[2],0.629
same,PBM binding z-score,[3],0.564
same,PBM binding z-score,[4],1.83
same,PBM binding z-score,[5],1.08
same,PBM binding z-score,[6],2.17
same,PBM binding z-score,[7],1.33
same,PBM binding z-score,[8],2.32
AGTCAAAGTTAACTAGGTAACGTAAGATTCAGCT,PBM binding z-score,[1],-0.331
same,PBM binding z-score,[2],0.302
same,PBM binding z-score,[3],0.566
same,PBM binding z-score,[4],-0.266
same,PBM binding z-score,[5],0.258
same,PBM binding z-score,[6],0.564
same,PBM binding z-score,[7],-0.252
same,PBM binding z-score,[8],-0.183
TTACCAGGGTGAGCTGAGGTCGTTGATCCAACTC,PBM binding z-score,[1],1.24
same,PBM binding z-score,[2],1.08
same,PBM binding z-score,[3],0.39
same,PBM binding z-score,[4],-0.148
same,PBM binding z-score,[5],1.37
same,PBM binding z-score,[6],4.67
same,PBM binding z-score,[7],1.57
same,PBM binding z-score,[8],2.47
ATCGCTAGGTAAGACTCAGTTCAGTGAAGAACGC,PBM binding z-score,[1],-0.147
same,PBM binding z-score,[2],-0.35
same,PBM binding z-score,[3],-0.262
same,PBM binding z-score,[4],-0.408
same,PBM binding z-score,[5],-0.428
same,PBM binding z-score,[6],0.249
same,PBM binding z-score,[7],-0.192
same,PBM binding z-score,[8],0.334
CCTACTGGGCCAAACGTCATTGATTCCAATGCTC,PBM binding z-score,[1],-0.184
same,PBM binding z-score,[2],-0.00983
same,PBM binding z-score,[3],-0.146
same,PBM binding z-score,[4],0.278
same,PBM binding z-score,[5],0.000676
same,PBM binding z-score,[6],-0.343
same,PBM binding z-score,[7],-0.264
same,PBM binding z-score,[8],-0.254
TCGTGTAGGTTAGTCGGGGCATTCAGCCAACATA,PBM binding z-score,[1],1.23
same,PBM binding z-score,[2],0.373
same,PBM binding z-score,[3],0.49
same,PBM binding z-score,[4],1.14
same,PBM binding z-score,[5],0.427
same,PBM binding z-score,[6],1.55
same,PBM binding z-score,[7],0.941
same,PBM binding z-score,[8],1.28
CCTACTGGGCCATCAGGGCATTGATATCAACGTT,PBM binding z-score,[1],0.404
same,PBM binding z-score,[2],0.0558
same,PBM binding z-score,[3],0.438
same,PBM binding z-score,[4],-0.959
same,PBM binding z-score,[5],-0.308
same,PBM binding z-score,[6],0.292
same,PBM binding z-score,[7],-0.276
same,PBM binding z-score,[8],-0.114
ATCTCTCGGTAAAAGTTCAGTGAATCCCGAGGAT,PBM binding z-score,[1],2.43
same,PBM binding z-score,[2],1.76
same,PBM binding z-score,[3],2.03
same,PBM binding z-score,[4],0.823
same,PBM binding z-score,[5],0.954
same,PBM binding z-score,[6],0.761
same,PBM binding z-score,[7],0.0329
same,PBM binding z-score,[8],1.74
AGTCAAAGTGCACTAGGTAACGTAAGATTCAGCT,PBM binding z-score,[1],0.614
same,PBM binding z-score,[2],0.916
same,PBM binding z-score,[3],1.26
same,PBM binding z-score,[4],0.965
same,PBM binding z-score,[5],0.453
same,PBM binding z-score,[6],0.43
same,PBM binding z-score,[7],-0.285
same,PBM binding z-score,[8],0.442
CCTACTGGACCAAAAAGGTCATTGATGCCGATAA,PBM binding z-score,[1],4.26
same,PBM binding z-score,[2],4.54
same,PBM binding z-score,[3],4.04
same,PBM binding z-score,[4],1.08
same,PBM binding z-score,[5],5.04
same,PBM binding z-score,[6],3.33
same,PBM binding z-score,[7],1.43
same,PBM binding z-score,[8],3.2
AGTCAAAGTTCACTAGCTAACGTAAGATTCAGCT,PBM binding z-score,[1],3.22
same,PBM binding z-score,[2],4.66
same,PBM binding z-score,[3],5.41
same,PBM binding z-score,[4],4.14
same,PBM binding z-score,[5],3.53
same,PBM binding z-score,[6],1.4
same,PBM binding z-score,[7],-0.145
same,PBM binding z-score,[8],3.78
ATGCCAAGGTGATCGTGAGGTCGTTGATACTAAC,PBM binding z-score,[1],1.42
same,PBM binding z-score,[2],2.12
same,PBM binding z-score,[3],0.718
same,PBM binding z-score,[4],0.41
same,PBM binding z-score,[5],1.52
same,PBM binding z-score,[6],3.54
same,PBM binding z-score,[7],2.25
same,PBM binding z-score,[8],2.53
GGAACGAGGGCATTCGTGTTGATAGCATGGCGAT,PBM binding z-score,[1],0.43
same,PBM binding z-score,[2],0.848
same,PBM binding z-score,[3],1.23
same,PBM binding z-score,[4],3.26
same,PBM binding z-score,[5],0.575
same,PBM binding z-score,[6],0.978
same,PBM binding z-score,[7],-0.391
same,PBM binding z-score,[8],1.87
TCTTGTAGATCAATCGAGGTTAAGAAAGTGCGCT,PBM binding z-score,[1],0.899
same,PBM binding z-score,[2],0.6
same,PBM binding z-score,[3],0.164
same,PBM binding z-score,[4],0.612
same,PBM binding z-score,[5],1.01
same,PBM binding z-score,[6],3.5
same,PBM binding z-score,[7],0.268
same,PBM binding z-score,[8],0.299
TAGCCTAGGTCATGGGTCAGTATACCACGCGAAC,PBM binding z-score,[1],3.88
same,PBM binding z-score,[2],5.09
same,PBM binding z-score,[3],5.02
same,PBM binding z-score,[4],0.71
same,PBM binding z-score,[5],4.72
same,PBM binding z-score,[6],3.51
same,PBM binding z-score,[7],1.65
same,PBM binding z-score,[8],1.29
ATCTCTAGATAAAAGTTCAGTGAATCCCGAGGAT,PBM binding z-score,[1],2.21
same,PBM binding z-score,[2],1.29
same,PBM binding z-score,[3],1.8
same,PBM binding z-score,[4],0.614
same,PBM binding z-score,[5],0.778
same,PBM binding z-score,[6],0.538
same,PBM binding z-score,[7],-0.209
same,PBM binding z-score,[8],1.35
CCTTACGGTTCACGAGGTTATAGCACGACGAGCG,PBM binding z-score,[1],2
same,PBM binding z-score,[2],2.73
same,PBM binding z-score,[3],1.5
same,PBM binding z-score,[4],3.15
same,PBM binding z-score,[5],4.01
same,PBM binding z-score,[6],2.8
same,PBM binding z-score,[7],1.26
same,PBM binding z-score,[8],3.82
